# Measured values published in PubChem BioAssay (Tox21).
# Activity calls are given as the source filed them. The call rests on the fitted dose curve; in most records, active means well fitted activation curve with a large enough effect in the repeat runs; inconclusive means weak or mixed curves; inactive means flat fitted curve, though single readings scatter.
# Experiment: A CellTox Green Cytotoxicity Assay to monitor cytotoxicity in HepG2 cells - 0 hour (AID 1224882); further: nearly all actives have a fitted effect of over 35% in size
# Settings: CellTox Green fluorescence; series mostly up to 76.8 µM; cytotoxicity: at the top concentration
# Method in brief: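 HepG2 cells, 600/well, preincubated 5 h with CellTox Green dye, then exposed to Tox21 compounds in DMSO at 37 C for up to 40 h. Dead-cell DNA fluorescence read at the indicated time point.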
# On the % scale 0 is the no-effect control and ±100 the full control effect.
row,Compound,cytotoxicity
1,SCCSCCS,-5.4% (inactive)
2,Cc1cccc(C(=O)O)c1[N+](=O)[O-],1.78% (inactive)
3,Cc1ccccc1N1CCN(CCc2nnc3n2CCCC3)CC1,2.09% [at 35.3 µM] (inactive)
4,OC(CCN1CCCCC1)(c1ccccc1)c1ccccc1,-0.0151% [at 35.3 µM] (inactive)
5,CN(C)CCCNCCC#N,1.57% (inactive)
6,c1ccccc1,-11.9% (inactive)
7,O=CN1CCOCC1,-0.75% (inactive)
8,CC(Cl)COP(=O)(OCC(C)Cl)OCC(C)Cl (stereo unspecified),-5.55% (inactive)
9,CCC1COC(=O)O1 (stereo unspecified),-9.62% (inactive)
10,O=C1OC(=O)c2cc(Oc3ccc4c(c3)C(=O)OC4=O)ccc21,-0.518% (inactive)
11,CCN(CCC#N)c1ccccc1,1.57% (inactive)
12,CCCCCCCC/C=C\CCCCCCCC(=O)OC[C@@H](O)[C@H]1OC[C@H](O)[C@H]1O,0.0383% (inactive)
13,CCC1Nc2cc(Cl)c(S(N)(=O)=O)cc2S(=O)(=O)N1 (stereo unspecified),-2.58% [at 35.3 µM] (inactive)
14,CNC(=O)NC,3.35% (inactive)
15,CCC(CO)CO,-2.14% (inactive)
16,NC(Cc1c[nH]c2ccccc12)C(=O)O (stereo unspecified),-0.768% [at 35.3 µM] (inactive)
